Inhibition data for 92 compounds are collected here from PubChem BioAssay AID1063 (University of Pittsburgh Molecular Library Screening Center, 2008).

The whole screen tested about 200,000 compounds, of which about 18,000 (9%) were called active. No stated cut-off is given here; in the data, active means inhibition above about 50%; inactive means the rest. Many of the other results were omitted from the sample, so actives are more common in it than they were.

The nature of this test: antileishmanial activity against promastigotes – primary screen (AID 1063).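 Further: promastigotes grown with compound for 44 hours at 28 °C.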 To be noted: Leishmania major promastigotes, resazurin fluorescence viability; at 10 µM; active compounds read high.
In the case of `CCSc1sc(CC)cc1C=O`, the inhibition was 5.02% (inactive). For `O=C(COC(=O)CNS(=O)(=O)c1ccccc1)NC12CC3CC(CC(C3)C1)C2` the value was 1.38% (inactive); for `O=C(Nc1ccccc1)OCc1cn(-c2ccc(Cl)cc2)nn1`, -4.84% (inactive); for `COc1ccc(-c2nn(C)c(=O)c3ccccc23)cc1NC(=O)COc1ccccc1`, 8.76% (inactive). Then `c1ccc(COc2ccccc2CNCc2cccnc2)cc1`, with 75% (active). As for `CC(C)OC(=O)CN1CCN(c2ccc(Cl)cc2)CC1`, the inhibition was -1.87% (inactive). Then `Cc1cc(C)cc(NC(=O)N2CCCCCCC2)c1`, with 9.55% (inactive). For `Cc1ccc(C2=Nc3c(ccc4ccccc34)C(c3ccncc3)=NN2)cc1` the value was 60% (active); for `CN(C)CCOc1ccc(Cl)cc1C(C)(C)C`, 6.15% (inactive); for `CCOC(=O)N1CCN(C(=O)c2nn(-c3ccc(C)cc3)c(=O)c3c2c2ccccc2n3C)CC1`, -5.83% (inactive). Then `Cc1csc(NC(=O)Nc2ccccc2[N+](=O)[O-])n1`, with 4.81% (inactive); and `COc1ccc(/C=C/C(=O)Nc2cccnc2)cc1OC`, with -4.52% (inactive). In the case of `CC(=O)Nc1ccc(C(=O)CSc2nc3ccc(C)cc3[nH]2)cc1`, the inhibition is 52.9% (active). Then `COc1cc(NC(=O)COC(=O)c2cnc(C)cn2)c(C)cc1[N+](=O)[O-]`, with -4.51% (inactive); and `CCOc1ccc(-c2ccc(SCC(=O)N3CCOCC3)nn2)cc1`, with -2.79% (inactive).

As for `Cc1ccc(NC(=O)NNC(=O)c2sccc2-n2cccc2)cc1`, the inhibition was -8.12% (inactive).

For the compound `Cc1nn(CC(=O)Nc2ccc(C#N)cc2)c(C)c1[N+](=O)[O-]`, the inhibition was -6.73% (inactive). For `COC(=O)c1ccc(NC(=O)CSc2nnc(-c3ccncc3)n2C)cc1` the value was 5.08% (inactive).

With `COc1ccc(N(C)S(=O)(=O)c2cccc3nsnc23)cc1`, the inhibition is -1.4% (inactive). For `O=C(CSc1nnc(Nc2ccccc2)s1)Nc1cccnc1Cl` the value was 66.3% (active); for `COc1ccccc1Cn1c(C)nnc1-c1cnn(C)c1N`, 0.00407% (inactive). As to `CCCCCCCC1(C)NC(=O)N(CC(=O)Nc2cc(C)on2)C1=O` (configuration not stated), the inhibition was 20.5% (inactive). As to `O=c1cnnc(Nc2ccccc2F)[nH]1`, the inhibition was -2.35% (inactive). For `CCOC(=O)N/N=C/c1cn(Cc2ccccc2Cl)c2ccccc12` the value was 83.9% (active); for `O=C(CCN1C(=O)c2ccncc2C1=O)Nc1cc(F)ccc1F`, -6.67% (inactive); for `Cc1ccc(Cl)cc1NC(=O)C1CCN(S(C)(=O)=O)CC1`, 2.22% (inactive).

Consider `Brc1ccc(-c2csc(N/N=C/c3ccc4c(c3)OCO4)n2)cc1`, for which the inhibition was 1.9% (inactive).

Turning to `Cc1ccccc1CC1(CO)CCCN(C(=O)c2cc(-c3ccccc3)no2)C1` (configuration not stated), the inhibition was -3.77% (inactive). For the compound `Cc1ccc(-n2ncc3c2ncn2nc(-c4ccco4)nc32)c(C)c1`, the inhibition was -2.03% (inactive). For `Cc1cc(Oc2ccc(Cl)cc2)nc(SCC(=O)c2ccccc2)n1` the value was 95.7% (active).

As to `COc1ccc(CN(C)C(=S)Nc2ccc(Cl)cc2Cl)cc1`, the inhibition was 4.79% (inactive). Regarding `CCn1c2ccccc2c2cc(NC(=O)COC(=O)c3cc(S(=O)(=O)N4CCCCC4)ccc3Cl)ccc21`, the inhibition was 73.8% (active).

As for `CN(C)CCOCCOc1ccc(Cl)c2ccccc12`, the inhibition was 98.1% (active). On to `COc1ccc(NC(=O)c2cc3nc(-c4ccccc4)cc(C)n3n2)cc1OC`, for which the inhibition is 19.4% (inactive).

Take `C=CCc1cccc2cc(C(=O)Nc3ccc(NC(C)=O)cc3)c(=O)oc12`: the inhibition was -6.83% (inactive). For `CC1(C)CN=C(N2CCN(c3ncnc4sc5c(c34)CCCC5)CC2)S1` the value was 100% (active).

With `CCNC(=O)CSc1nc(-c2ccccc2)cs1`, the inhibition is 3.19% (inactive). Then `O=C(/C=C/c1ccccc1)N/C(=C/c1ccccc1)C(=O)Nc1ccccc1O`, with 5.36% (inactive); and `N#CC1=C(SCc2ccc(C#N)cc2)N=C(N)C(c2nc(-c3ccccc3)cs2)C12CCCCC2` (configuration not stated), with 98% (active); and `CCCOc1cc(C)c(S(=O)(=O)n2nnc3ccccc32)cc1C`, with -5.25% (inactive). For `C(=N/Nc1cc(N2CCOCC2)nc(N2CCOCC2)n1)/c1ccccc1` the value was -1.17% (inactive); for `Cc1ccc(C2CC(c3cccc(Br)c3)n3nc(N)nc3N2)cc1` (configuration not stated), 89.8% (active); for `COc1cccc(NC(=O)C(Sc2nnnn2C)c2ccccc2)c1` (configuration not stated), 10.5% (inactive).

On to `OC(COc1ccc2ccccc2c1)Cn1cncn1` (configuration not stated), for which the inhibition was -2.08% (inactive). As to `Cc1ccccc1NC(=O)NNC(=O)OC(C)(C)C`, the inhibition is -6.97% (inactive).

As for `c1ccc(C2c3[nH]c4ccccc4c3CCN2Cc2cccn2-c2cccnc2)nc1` (configuration not stated), the inhibition is 0.1% (inactive). Then `COc1ccc(C(=O)Oc2cc(/C=N/NS(=O)(=O)c3ccc(C)cc3)ccc2OC)cc1`, with 0.27% (inactive); and `Cc1c(-c2ccccc2)n[nH]c1C(=O)N=Nc1c(O)[nH]c2ccccc12`, with 4.35% (inactive); and `c1ccc2sc(NN=C3CCCC3)nc2c1`, with 57% (active). On to `CCn1c(SCC(=O)Nc2nccs2)nnc1-c1ccco1`, for which the inhibition is 0.22% (inactive).

Take `Nc1ccc(C(=O)OCC(=O)NC2CCCc3ccccc32)cc1[N+](=O)[O-]` (configuration not stated): the inhibition is -5.78% (inactive). For `O=C(Nc1cn(-c2ccccc2)nc1-c1ccccc1)c1ccccc1`, the inhibition was 82.8% (active). For `CCN(C(=O)CSc1nc2ccccc2n1CC)C1CCS(=O)(=O)C1` (configuration not stated) the value was -3.23% (inactive). For `Cc1[nH]c2ccccc2c1C(=O)CSCC(=O)O` the value was 13.6% (inactive).

`COc1ccccc1NC(=O)CSc1nc2sc(C)c(C)c2c(=O)n1Cc1ccco1`: the inhibition is 7.51% (inactive). For `COc1cccc(-c2cc(C(=O)N/N=C/c3ccc(OC)c(COC(C)=O)c3)c3ccccc3n2)c1` the value was 10.4% (inactive); for `OCCNc1nc2ccccc2n1-c1ncnc2sc3c(c12)CCC3`, 60.8% (active); for `O=C(/C=C/c1ccc(Cl)cc1Cl)NCc1ccco1`, -1.38% (inactive). Take `Cc1ccc(NC(=S)NC(=O)c2ccc(-c3ccccc3)cc2)c(C)c1`: the inhibition is -4.31% (inactive). Then `CN1CC(c2ccccc2)C2(COc3ccccc3C2=O)C12C(=O)Nc1ccccc12` (configuration not stated), with 62.6% (active); and `COc1ccc(NC(=O)CN(C)S(=O)(=O)c2ccccc2)cc1OC`, with -1.12% (inactive); and `Cc1nc2ccc(NC(=S)N3CCC(C)CC3)cc2nc1C`, with -1.44% (inactive). For `COc1ccc(NC(=O)CSc2nnc(-c3ccccc3F)n2C2CC2)cc1S(N)(=O)=O` the value was 2.82% (inactive). Then `COc1ccccc1OCc1ccc(C(=O)N2CCN(C)CC2)o1`, with -7.4% (inactive); and `Cc1[nH]n(-c2ccccc2)c(=O)c1/C=N/NC(=O)c1ccoc1C`, with 96.8% (active); and `COc1ccc(-c2nc3ccccc3n2CCC(C)C)cc1OC`, with 66.8% (active). In the case of `CC1(C)CC(N(Cc2ccccc2)C(=O)Cc2ccccc2)CCO1` (configuration not stated), the inhibition was 3.41% (inactive).

`COc1ccc(C(=O)Nc2ccc(NC(=O)C(C)C)nc2)cc1`: the inhibition is 25.1% (inactive).

Regarding `CCc1ccc2c(c1)C(c1ccc([N+](=O)[O-])cc1)=NNC(c1ccccc1)=N2`, the inhibition is 60.2% (active). For `Cc1ccc(N(C(=O)Cc2cccs2)C2C=CS(=O)(=O)C2)cc1Cl` (configuration not stated) the value was 3.36% (inactive). For `COC(=O)COc1ccc(C2NC(=O)NC(C)=C2C(=O)NCc2ccccc2)cc1OC` (configuration not stated) the value was -7.17% (inactive). For `CC(=O)c1ccc(NC(=O)C(C)NCc2ccc(Cl)cc2)cc1` (configuration not stated) the value was -2.38% (inactive); for `CC1=CC(C)(C)Nc2ccc(OC(=O)C(Cc3ccccc3)N3C(=O)C4CCCCC4C3=O)cc21` (configuration not stated), 65.6% (active).

As for `Cc1cc(C)c(NC(=O)CS(=O)CC(=O)Nc2cccnc2)c(C)c1` (configuration not stated), the inhibition is -5.42% (inactive).

In the case of `CC(Sc1nnnn1C1CCCCC1)C(=O)O` (configuration not stated), the inhibition was -5.74% (inactive).

For `Cc1cc(C#N)c(SCC(N)=O)nc1-c1ccc(F)cc1`, the inhibition was 2.96% (inactive). For `Cc1ccc(NC(=O)C2(N3CCC3=O)CCCCC2)cc1` the value was -5.4% (inactive). Turning to `O=C(c1cccs1)N1CCCC(c2nc(-c3ccc(F)cc3)no2)C1` (configuration not stated), the inhibition is -8.27% (inactive). In the case of `O=c1[nH]c(CN2CCOCC2)nc2scc(-c3ccccc3)c12`, the inhibition was -8.93% (inactive).

Turning to `Cc1cccc(N2CCN(C(=O)c3ccccc3NC(=O)C3CCCCC3C(=O)O)CC2)c1` (configuration not stated), the inhibition is -7.46% (inactive). Then `COc1cc(NS(=O)(=O)c2ccc(NC(=O)CN3C(=O)c4ccccc4C3=O)cc2)ncn1`, with 4.83% (inactive); and `CCn1c(COc2ccccc2)nnc1SCC(=O)Nc1ccc2c(c1)OCCO2`, with -3.59% (inactive). For `CCOC(=O)C1CCCN(C(=O)/C=C/c2ccc(OC)cc2)C1` (configuration not stated) the value was 7.27% (inactive); for `O=C(CC(=O)N/N=C\c1ccc(F)cc1)NCCc1ccccc1`, -0.64% (inactive). For `CCN(CC)CCOCCOc1ccc(Cl)c2ccccc12` the value was 99.7% (active); for `COc1ccccc1OCCNc1cc(N2CCOCC2)ccc1[N+](=O)[O-]`, 2.32% (inactive); for `NC(=O)C1CCN(C(=O)COc2cccc3cccnc23)CC1`, -6.58% (inactive). `CC(=O)Nc1ccc(S(=O)(=O)N2CCN(C3CCCCCCC3)CC2)cc1`: the inhibition was -3.65% (inactive). Then `O=c1nc(N/N=C/c2ccco2)cn[nH]1`, with -3.61% (inactive); and `CCn1ccnc1CN1CCCC(C(=O)c2ccc3c4c(cccc24)CC3)C1` (configuration not stated), with 40% (inactive). For `COc1cccc(CNC(=O)CCN2C(=S)NC(C)(C)CC2C)c1` (configuration not stated) the value was -13.5% (inactive). As for `O=C(Nc1ccc2c(c1)CCC2)c1cccc(S(=O)(=O)N2CCN(c3ccc(F)cc3)CC2)c1`, the inhibition is 24.5% (inactive).
